# Measurements taken from PubChem BioAssay (EPA / NIEHS).
# Calls of active or inactive are those of the source. Rule for the calls: active = hit-call score of the fitted dose curve at least 0.9, where 1 is the maximum; inactive = score below 0.9.
# Experiments:
# [1] = ATG_GRE_CIS: Attagene CIS-FACTORIAL HepG2 Assay for human Glucocorticoid Response Elements (GRE) (AID 2282947); details: HepG2 GRE cis-reporter, Attagene multiplex mRNA; actives raise or lower the signal
# In short: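 HepG2, transient cis-reporter transfection, 24 h. Reporter mRNA: RT-PCR then CE, fluorescence. Fit both directions vs DMSO.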
# [2] = ATG_ISRE_CIS: Attagene CIS-FACTORIAL HepG2 Assay for human Interferon Regulatory Factor 1 (IRF1) binding to an Interferon-Stimulated Response Element (ISRE) (AID 2282948); details: HepG2 ISRE cis-reporter (Attagene), mRNA transcription readout; actives raise or lower the signal
# In short: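 Read-out: fluorescent RT-PCR products resolved by capillary electrophoresis, reporting endogenous transcription factor activity via ISRE-driven reporter mRNA in transfected HepG2 cells dosed for 24 h; gain or loss fitted relative to DMSO.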
# [3] = ATG_M_32_CIS: Attagene CIS-FACTORIAL HepG2 Assay for M32 Transcription Factor (Internal Marker) (AID 2282949); details: HepG2 Attagene cis-factorial M32 reporter, mRNA; actives raise or lower the signal;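 note: background control marker of the multiplexed CIS panel rather than a real target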
# In short: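 Using DMSO as baseline, bidirectional curve fits were applied to reporter mRNA signals. These came from transiently transfected HepG2 cells exposed for 24 h, with RNA analysed by RT-PCR, FAM primer extension, HpaI digestion and CE.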
# [4] = ATG_M_06_CIS: Attagene CIS-FACTORIAL HepG2 Assay for M06 Transcription Factor (Internal Marker) (AID 2282950); details: HepG2 Attagene CIS-FACTORIAL M06 internal marker reporter; actives raise or lower the signal
# In short: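 Serves as a background control readout. Transfected HepG2 exposed to compounds for 24 h, then reporter transcripts quantified by fluorescent RT-PCR and capillary electrophoresis. Both directions fitted against DMSO baseline.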
# [5] = target: Hypoxia-inducible factor 1-alpha (Homo sapiens) (UniProt Q16665); assay: ATG_HIF1a_CIS: Attagene CIS-FACTORIAL HepG2 Assay for human Hypoxia Inducible Factor 1 (HIF1A) (AID 2282951); details: HepG2 Attagene cis-factorial HIF1a reporter transcription; actives raise or lower the signal
# Sequence of Hypoxia-inducible factor 1-alpha (Homo sapiens) (Q16665 whole entry, looked up): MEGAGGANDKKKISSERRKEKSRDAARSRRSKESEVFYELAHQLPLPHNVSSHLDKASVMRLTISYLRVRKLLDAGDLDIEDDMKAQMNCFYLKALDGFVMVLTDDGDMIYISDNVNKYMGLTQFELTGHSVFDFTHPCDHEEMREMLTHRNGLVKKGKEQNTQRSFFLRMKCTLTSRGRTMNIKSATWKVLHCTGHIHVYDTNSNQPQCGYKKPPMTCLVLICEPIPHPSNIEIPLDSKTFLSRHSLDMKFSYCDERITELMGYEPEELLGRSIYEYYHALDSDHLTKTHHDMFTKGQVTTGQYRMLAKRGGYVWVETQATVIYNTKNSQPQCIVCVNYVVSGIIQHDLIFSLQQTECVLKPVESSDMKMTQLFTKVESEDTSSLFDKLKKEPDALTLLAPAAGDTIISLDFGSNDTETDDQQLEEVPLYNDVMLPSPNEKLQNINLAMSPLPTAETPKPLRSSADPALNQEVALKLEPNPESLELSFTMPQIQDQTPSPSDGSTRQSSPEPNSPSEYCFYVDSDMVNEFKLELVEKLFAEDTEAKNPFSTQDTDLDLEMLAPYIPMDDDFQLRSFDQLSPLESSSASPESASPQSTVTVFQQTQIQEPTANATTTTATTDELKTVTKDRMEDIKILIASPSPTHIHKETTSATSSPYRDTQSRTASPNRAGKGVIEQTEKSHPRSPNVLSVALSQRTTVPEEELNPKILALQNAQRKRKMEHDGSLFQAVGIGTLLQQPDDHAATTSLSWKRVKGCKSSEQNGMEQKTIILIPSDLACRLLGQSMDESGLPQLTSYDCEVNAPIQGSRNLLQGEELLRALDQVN
# In short: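 Cis-element reporter constructs were transiently transfected into HepG2 cells, which were treated for 24 h; reporter RNA was reverse-transcribed, amplified, labelled and resolved by capillary electrophoresis.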
# [6] = target: Hepatocyte nuclear factor 6 (Homo sapiens) (UniProt Q9UBC0); assay: ATG_HNF6_CIS: Attagene CIS-FACTORIAL HepG2 Assay for human Hepatocyte Nuclear Factor 6 (HNF6) (AID 2282952); details: HepG2 Attagene cis-factorial HNF6 reporter transcription; actives raise or lower the signal
# Sequence of Hepatocyte nuclear factor 6 (Homo sapiens) (Q9UBC0 whole entry, looked up, the tested form may be a part): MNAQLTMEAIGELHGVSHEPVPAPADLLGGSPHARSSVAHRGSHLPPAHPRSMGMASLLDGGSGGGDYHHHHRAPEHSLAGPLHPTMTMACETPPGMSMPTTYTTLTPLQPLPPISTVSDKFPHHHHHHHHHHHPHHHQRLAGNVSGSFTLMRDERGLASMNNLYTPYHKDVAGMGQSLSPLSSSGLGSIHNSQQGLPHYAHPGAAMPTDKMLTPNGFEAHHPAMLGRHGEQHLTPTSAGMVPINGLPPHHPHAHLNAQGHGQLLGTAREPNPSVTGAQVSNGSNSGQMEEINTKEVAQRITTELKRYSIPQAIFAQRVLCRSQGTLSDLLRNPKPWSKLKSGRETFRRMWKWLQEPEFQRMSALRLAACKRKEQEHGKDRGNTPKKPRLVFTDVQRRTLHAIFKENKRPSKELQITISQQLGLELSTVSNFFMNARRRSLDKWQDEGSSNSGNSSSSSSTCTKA
# In short: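 Using cis-element reporters in HepG2 liver cells, the assay tracks endogenous factor-driven transcription 24 h post-dosing. Signal comes from 6-FAM-labelled, HpaI-digested RT-PCR fragments, with gain or loss scored against DMSO.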
# [7] = ATG_MRE_CIS: Attagene CIS-FACTORIAL HepG2 Assay for human Metal Responsive Element (MRE) (AID 2282954); details: HepG2 MRE cis-reporter transcription, Attagene multiplex; actives raise or lower the signal
# In short: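 Readout: capillary electrophoresis of 6-FAM-labelled, HpaI-digested RT-PCR reporter products. System: HepG2 cells carrying transient multiplexed cis reporters, dosed 24 h. Analysis: bidirectional fit, DMSO baseline.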
# [8] = ATG_PBREM_CIS: Attagene CIS-FACTORIAL HepG2 Assay for human Phenobarbital-responsive Enhancer Module (PBREM) (AID 2282955); details: HepG2 PBREM cis-reporter, Attagene multiplexed transcription; actives raise or lower the signal
# In short: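 Multiplexed cis-reporter readout in human hepatoma HepG2 cells; PBREM-regulated transcript quantified after 24 h exposure by fluorescent RT-PCR fragment analysis. Signal changes up or down fitted relative to DMSO.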
# [9] = target: Paired box protein Pax-6 (Homo sapiens) (UniProt P26367); assay: ATG_Pax6_CIS: Attagene CIS-FACTORIAL HepG2 Assay for human Paired Box 6 (PAX6) (AID 2282956); details: HepG2 CIS-FACTORIAL PAX6 reporter transcription, RNA readout; actives raise or lower the signal
# Sequence of Paired box protein Pax-6 (Homo sapiens) (P26367 whole entry, looked up): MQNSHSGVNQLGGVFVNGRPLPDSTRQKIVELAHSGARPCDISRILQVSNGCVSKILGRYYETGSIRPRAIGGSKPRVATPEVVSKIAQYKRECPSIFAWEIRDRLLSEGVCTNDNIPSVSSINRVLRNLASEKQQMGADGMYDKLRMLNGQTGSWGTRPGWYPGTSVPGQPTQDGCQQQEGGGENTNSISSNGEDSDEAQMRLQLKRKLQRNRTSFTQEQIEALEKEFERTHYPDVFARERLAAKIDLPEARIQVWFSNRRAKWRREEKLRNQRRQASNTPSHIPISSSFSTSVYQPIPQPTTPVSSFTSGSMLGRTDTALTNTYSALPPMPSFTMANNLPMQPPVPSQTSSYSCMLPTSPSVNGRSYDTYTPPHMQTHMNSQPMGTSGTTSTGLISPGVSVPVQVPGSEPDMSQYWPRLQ
# In short: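 Readout: reporter transcript fluorescence after RT-PCR and capillary electrophoresis. Cells: HepG2, transiently transfected with cis-regulated MRTUs. Exposure 24 h. Gain or loss of signal fitted bidirectionally relative to DMSO.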
# [10] = ATG_PXRE_CIS: Attagene CIS-FACTORIAL HepG2 Assay for human Pregnane X Receptor Element (PXRE) (AID 2282957); details: HepG2 Attagene CIS-FACTORIAL PXRE reporter, mRNA; actives raise or lower the signal
# In short: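 Using HepG2 transfected with multiple reporter transcription units, endogenous factor-driven transcription was scored as reporter mRNA after 24 h exposure.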
# [11] = ATG_PPRE_CIS: Attagene CIS-FACTORIAL HepG2 Assay for human Peroxisome Proliferator-activated Response Element (PPRE) (AID 2282958); details: HepG2 PPRE cis-element reporter, Attagene transcription factor profiling; actives raise or lower the signal
# In short: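 DMSO served as negative control and baseline for bidirectional curve fitting. Signal came from PPRE-regulated reporter mRNA in HepG2 cells, measured 24 h post-dosing by RT-PCR, 6-FAM primer extension and capillary electrophoresis.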
# [12] = ATG_RORE_CIS: Attagene CIS-FACTORIAL HepG2 Assay for human RAR-related Orphan Receptor Element (RORE) (AID 2282959); details: HepG2 Attagene cis-factorial RORE reporter, mRNA; actives raise or lower the signal
# In short: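 Transfect HepG2 with MRTUs; treat 24 h; extract RNA; RT with oligo(dT); PCR with reporter-specific primers; 6-FAM primer extension; HpaI digest 2 h at 37 C; capillary electrophoresis. Fit vs DMSO, bidirectional.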
# [13] = ATG_Sox_CIS: Attagene CIS-FACTORIAL HepG2 Assay for human SRY-box transcription factor (SOX) (AID 2282960); details: HepG2 Attagene cis-factorial SOX reporter, mRNA; actives raise or lower the signal
# In short: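 Fluorescence-labelled cDNA fragments from reporter transcripts, sized by CE, give the signal. Cells: HepG2, transiently transfected with cis-regulated reporter units. Exposure 24 h; DMSO negative control; bidirectional curve fitting.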
# [14] = target: Transcription factor Sp1 (Homo sapiens) (UniProt P08047); assay: ATG_Sp1_CIS: Attagene CIS-FACTORIAL HepG2 Assay for human Specificity Protein 1 (Sp1) (AID 2282961); details: HepG2 Sp1 cis-reporter transcription, actives raise or lower the signal
# Sequence of Transcription factor Sp1 (Homo sapiens) (P08047 whole entry, looked up): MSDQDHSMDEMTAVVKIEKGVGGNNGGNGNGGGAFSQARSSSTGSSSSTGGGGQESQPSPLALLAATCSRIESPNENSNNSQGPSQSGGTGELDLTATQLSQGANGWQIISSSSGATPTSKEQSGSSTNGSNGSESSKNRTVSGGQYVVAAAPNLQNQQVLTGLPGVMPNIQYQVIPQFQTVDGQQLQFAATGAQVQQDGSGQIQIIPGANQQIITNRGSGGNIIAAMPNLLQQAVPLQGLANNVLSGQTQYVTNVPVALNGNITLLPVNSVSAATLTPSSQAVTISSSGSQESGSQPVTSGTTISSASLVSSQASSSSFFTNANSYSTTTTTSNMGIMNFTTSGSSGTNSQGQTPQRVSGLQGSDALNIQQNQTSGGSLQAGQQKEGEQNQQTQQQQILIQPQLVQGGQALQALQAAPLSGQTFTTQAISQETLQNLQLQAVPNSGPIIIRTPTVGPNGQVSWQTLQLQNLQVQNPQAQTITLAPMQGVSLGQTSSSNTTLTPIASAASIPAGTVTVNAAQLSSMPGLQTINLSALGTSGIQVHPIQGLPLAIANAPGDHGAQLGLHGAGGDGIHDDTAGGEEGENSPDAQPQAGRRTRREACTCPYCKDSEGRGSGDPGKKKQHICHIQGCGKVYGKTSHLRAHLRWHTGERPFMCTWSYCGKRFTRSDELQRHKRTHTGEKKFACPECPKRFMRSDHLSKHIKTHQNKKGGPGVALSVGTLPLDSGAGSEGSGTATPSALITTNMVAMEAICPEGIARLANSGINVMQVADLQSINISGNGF
# In short: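 Chemicals are dosed onto HepG2 cells transfected with multiple cis-promoter reporter constructs, and after 24 h reporter RNA is reverse-transcribed, PCR-amplified and resolved by capillary electrophoresis for fluorescence quantitation; activity is scored up or down against DMSO.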
# [15] = target: Signal transducer and activator of transcription 3 (Homo sapiens) (UniProt P40763); assay: ATG_STAT3_CIS: Attagene CIS-FACTORIAL HepG2 Assay for human Signal Transducer and Activator of Transcription 3 (STAT3) (AID 2282963); details: HepG2, Attagene cis-factorial STAT3 reporter transcription; actives raise or lower the signal
# Sequence of Signal transducer and activator of transcription 3 (Homo sapiens) (P40763 whole entry, looked up): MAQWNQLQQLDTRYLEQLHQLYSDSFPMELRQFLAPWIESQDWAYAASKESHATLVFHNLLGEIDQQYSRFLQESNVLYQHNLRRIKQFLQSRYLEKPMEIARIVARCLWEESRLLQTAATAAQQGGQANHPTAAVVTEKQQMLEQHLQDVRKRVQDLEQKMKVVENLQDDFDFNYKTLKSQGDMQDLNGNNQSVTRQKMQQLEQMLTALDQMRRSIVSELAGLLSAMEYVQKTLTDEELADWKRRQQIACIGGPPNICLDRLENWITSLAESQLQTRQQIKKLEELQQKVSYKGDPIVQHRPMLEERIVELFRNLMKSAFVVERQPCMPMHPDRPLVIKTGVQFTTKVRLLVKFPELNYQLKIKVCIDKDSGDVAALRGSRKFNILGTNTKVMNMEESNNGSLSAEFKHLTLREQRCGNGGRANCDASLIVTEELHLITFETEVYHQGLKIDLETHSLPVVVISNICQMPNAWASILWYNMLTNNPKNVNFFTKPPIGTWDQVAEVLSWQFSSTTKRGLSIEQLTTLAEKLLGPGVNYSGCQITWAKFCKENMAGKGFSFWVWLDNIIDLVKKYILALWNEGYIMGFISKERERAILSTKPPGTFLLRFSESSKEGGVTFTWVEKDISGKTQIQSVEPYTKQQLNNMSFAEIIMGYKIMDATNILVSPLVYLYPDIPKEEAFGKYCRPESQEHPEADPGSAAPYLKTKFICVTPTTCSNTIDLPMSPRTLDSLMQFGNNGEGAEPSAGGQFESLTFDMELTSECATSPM
# In short: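 Uses human liver HepG2 transiently carrying cis-regulated reporter transcription units. Following 24 h dosing, reporter mRNA induction was detected by RT-PCR and capillary electrophoresis, analysed bidirectionally versus DMSO.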
# [16] = ATG_TA_CIS: Attagene CIS-FACTORIAL HepG2 Assay for human TA Basal Promoter (AID 2282964); details: HepG2 Attagene CIS-factorial TA basal promoter reporter; actives raise or lower the signal
# In short: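 Background-control readout: TA basal promoter reporter mRNA, fitted in both directions relative to DMSO. Measured by RT-PCR and capillary electrophoresis 24 hours after treating HepG2 human liver cells transiently carrying multiplexed cis-regulated reporter constructs.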
# [17] = ATG_TCF_b_cat_CIS: Attagene CIS-FACTORIAL HepG2 Assay for human T-Cell-Factor with beta-catenin (TCF/b-cat) (AID 2282965); details: HepG2 TCF/beta-catenin cis-reporter transcription, actives raise or lower the signal
# In short: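 In this cis-format system, transfected HepG2 cells report endogenous transcription factor activity. Readout after 24 h exposure is reporter transcript abundance from RT-PCR and capillary electrophoresis, analysed for gain or loss of signal versus DMSO.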
# [18] = ATG_SREBP_CIS: Attagene CIS-FACTORIAL HepG2 Assay for human Sterol Regulatory Element Binding (SREBP) (AID 2282962); details: HepG2 Attagene cis-factorial SREBP reporter, mRNA; actives raise or lower the signal
# In short: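 Readout: fluorescent reporter-transcript peaks resolved by capillary electrophoresis after RT-PCR. Cells were human HepG2 carrying transfected cis-promoter reporter constructs, dosed for 24 h. Gain or loss of signal was fitted against DMSO controls.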
# [19] = target: Heat shock factor protein 1 (Homo sapiens) (UniProt Q00613); assay: ATG_HSE_CIS: Attagene CIS-FACTORIAL HepG2 Assay for human Heat Shock Transcription Factor 1 (HSE) (AID 2282953); details: HepG2 HSE cis-reporter, Attagene RNA transcription; actives raise or lower the signal
# Sequence of Heat shock factor protein 1 (Homo sapiens) (Q00613 whole entry, looked up): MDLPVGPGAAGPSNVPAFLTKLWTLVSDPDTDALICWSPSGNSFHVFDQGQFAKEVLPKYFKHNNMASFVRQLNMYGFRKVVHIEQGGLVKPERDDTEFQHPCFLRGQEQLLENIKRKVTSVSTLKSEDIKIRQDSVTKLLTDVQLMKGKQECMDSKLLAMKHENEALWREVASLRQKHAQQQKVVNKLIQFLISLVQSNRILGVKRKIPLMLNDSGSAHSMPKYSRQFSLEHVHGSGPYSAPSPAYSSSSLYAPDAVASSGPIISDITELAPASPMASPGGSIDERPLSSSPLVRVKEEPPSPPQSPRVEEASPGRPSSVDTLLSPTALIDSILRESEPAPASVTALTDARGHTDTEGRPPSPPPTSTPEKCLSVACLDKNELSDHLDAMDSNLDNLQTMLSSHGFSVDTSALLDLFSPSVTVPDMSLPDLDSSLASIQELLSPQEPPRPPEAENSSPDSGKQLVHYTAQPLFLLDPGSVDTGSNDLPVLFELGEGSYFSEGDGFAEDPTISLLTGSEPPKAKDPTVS
# In short: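 Endogenous transcription factor activity in transiently transfected HepG2, read as reporter mRNA by RT-PCR with fluorescent capillary electrophoresis after 24 h. Gain or loss of signal fitted versus DMSO baseline.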
smiles,measurement,setting,value
Cc1ccc(O)c(C(C)(C)C)c1,AC50,[1],100 µM (active)
same,outcome,[2],inactive
same,outcome,[3],inactive
same,outcome,[4],inactive
same,outcome,[5],inactive
same,AC50,[6],156 µM (active)
same,AC50,[7],146 µM (active)
same,outcome,[8],inactive
same,AC50,[9],138 µM (active)
same,AC50,[10],25.1 µM (active)
same,outcome,[11],inactive
same,AC50,[12],162 µM (active)
same,outcome,[13],inactive
same,AC50,[14],80.7 µM (active)
same,outcome,[15],inactive
same,outcome,[16],inactive
same,outcome,[17],inactive
C[C@H]1C[C@H]2[C@@H]3CCC4=CC(=O)C=C[C@]4(C)[C@@]3(F)[C@@H](O)C[C@]2(C)[C@@]1(O)C(=O)COP(=O)(O)O,AC50,[1],0.0823 µM (active)
same,outcome,[2],inactive
same,outcome,[3],inactive
same,outcome,[4],inactive
same,outcome,[5],inactive
same,outcome,[6],inactive
same,outcome,[7],inactive
same,outcome,[9],inactive
same,outcome,[11],inactive
same,outcome,[12],inactive
same,outcome,[13],inactive
same,outcome,[14],inactive
same,outcome,[18],inactive
same,outcome,[16],inactive
same,outcome,[17],inactive
Cc1cc(C2(c3cc(C)c(O)cc3C)OS(=O)(=O)c3ccccc32)c(C)cc1O,outcome,[1],inactive
same,outcome,[2],inactive
same,outcome,[3],inactive
same,outcome,[4],inactive
same,outcome,[5],inactive
same,outcome,[6],inactive
same,outcome,[7],inactive
same,outcome,[9],inactive
same,AC50,[10],24.2 µM (active)
same,outcome,[12],inactive
same,outcome,[13],inactive
same,outcome,[14],inactive
same,outcome,[18],inactive
same,outcome,[15],inactive
same,outcome,[16],inactive
same,outcome,[17],inactive
CC(=O)OCCOC(C)=O,outcome,[1],inactive
same,outcome,[2],inactive
same,outcome,[3],inactive
same,outcome,[4],inactive
same,outcome,[5],inactive
same,outcome,[6],inactive
same,outcome,[19],inactive
same,outcome,[7],inactive
same,outcome,[9],inactive
same,AC50,[10],82.2 µM (active)
same,outcome,[12],inactive
same,outcome,[13],inactive
same,outcome,[14],inactive
same,outcome,[18],inactive
same,outcome,[15],inactive
same,outcome,[16],inactive
same,outcome,[17],inactive
C/C=C(\C)C(=O)OCc1ccccc1,outcome,[1],inactive
same,outcome,[2],inactive
same,outcome,[3],inactive
same,outcome,[4],inactive
same,outcome,[5],inactive
same,outcome,[6],inactive
same,outcome,[19],inactive
same,outcome,[7],inactive
same,outcome,[9],inactive
same,outcome,[10],inactive
same,outcome,[12],inactive
same,outcome,[13],inactive
same,outcome,[14],inactive
same,outcome,[18],inactive
same,outcome,[15],inactive
same,outcome,[16],inactive
same,outcome,[17],inactive
C=CC(=O)OCC(O)COc1ccccc1 (configuration not stated),AC50,[1],67.3 µM (active)
same,AC50,[2],27.4 µM (active)
same,outcome,[3],inactive
same,outcome,[4],inactive
same,outcome,[5],inactive
same,outcome,[6],inactive
same,outcome,[7],inactive
same,outcome,[8],inactive
same,AC50,[9],41.2 µM (active)
same,outcome,[10],inactive
same,outcome,[11],inactive
same,outcome,[12],inactive
same,AC50,[13],26.3 µM (active)
same,outcome,[14],inactive
same,outcome,[15],inactive
same,outcome,[16],inactive
same,outcome,[17],inactive
CCO[Si](CCCS)(OCC)OCC,outcome,[1],inactive
same,outcome,[2],inactive
same,outcome,[3],inactive
same,outcome,[4],inactive
same,AC50,[5],28.4 µM (active)
same,outcome,[19],inactive
same,outcome,[7],inactive
same,outcome,[9],inactive
same,outcome,[10],inactive
same,outcome,[11],inactive
same,outcome,[12],inactive
same,outcome,[13],inactive
same,outcome,[14],inactive
same,outcome,[18],inactive
same,outcome,[15],inactive
same,outcome,[16],inactive
same,outcome,[17],inactive
CCC(C)(O)CCC=C(C)C (configuration not stated),outcome,[1],inactive
same,outcome,[2],inactive
same,outcome,[3],inactive
same,outcome,[4],inactive
same,outcome,[5],inactive
same,outcome,[6],inactive
same,outcome,[19],inactive
same,outcome,[7],inactive
same,outcome,[9],inactive
same,outcome,[10],inactive
same,outcome,[13],inactive
same,outcome,[14],inactive
same,outcome,[18],inactive
same,outcome,[15],inactive
same,outcome,[16],inactive
same,outcome,[17],inactive
